Drawing on PubChem BioAssay (Tox21), this text covers max response and Potency for 16 compounds.

Where “and” joins values, the source holds several entries; their conditions need not be identical. Equal entries are not always repeated. Records with an inconclusive call do not appear. Some compounds were tested as several samples or in several runs, with calls that do not always agree. Values without a mark were called inactive. Calls of active or inactive are those of the source. Calls come from the whole dose curve; as a rule, active = well fitted cell-killing curve with a large enough effect in the repeat runs; inconclusive = weak or mixed curves, or effect the other way; inactive = flat fitted curve, though single readings scatter.
% is set by controls: 0 for no effect and ±100 for the full control effect; potency is the fitted concentration of half-maximal effect.

The assay is described as follows: qHTS RealTime-Glo MT Cell Viability Assay in HEK293 cells - 40 hour (AID 1224874). Note: nearly all actives have a fitted effect of over 50% in size. To be noted: RealTime-Glo luminescence; max response: active compounds read low. In a few lines: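 Tox21 screen in HEK293 using RealTime-Glo MT chemistry, with cells and reagent co-dispensed. Luminescence proportional to viable cell number was captured at intervals during 40 h compound exposure at 37 C.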
Consider `CC1(C)NC(=O)NC1=O`, for which the max response was 4.62% and 21.9%.

`CCCCCCCCCCN`: the max response was 0.163% and 1.85%.

Turning to `C[Si]1(C)O[Si](C)(C)O[Si](C)(C)O[Si](C)(C)O1`, the max response was 3.24% and 9.03%.

Take `O=C(O)/C=C/C(=O)O`: the max response was -4.18% and -12.4%.

Turning to `CC(C)OC(=O)COc1ccc(Cl)cc1Cl`, the max response was 8.21% and -2.23%.

With `O=C(OCC1CCC2OC2C1)C1CCC2OC2C1` (stereo not drawn), the max response was 2.18% and 1.6%.

Take `O=C1c2ccccc2CCc2ccccc21`: the max response was -14.3% and 0.842%.

As for `Nc1nc(N)nc(-c2ccccc2)n1`, the max response was -23.1% and 0.641%.

`C[C@]12CC[C@@H]3c4ccc(O)cc4CC[C@H]3[C@@H]1C[C@@H](O)[C@@H]2O`: the max response is -25.2%.

`CCO[Si](CCC#N)(OCC)OCC`: the max response is 7.39% and 2.23%.

For `O=C1CCCC1`, the max response was -0.988% and 5.09%.

As to `O=C(O)c1ccc(S(=O)(=O)N(Cl)Cl)cc1`, the Potency is 43.9 µM (active) and the max response is 0.122%.

`CCCCCCCCCCCCCCCCO`: the max response is -1.41%.

With `CC(C)CC(=O)CC(C)CC(C)C` (stereo not drawn), the Potency is 15.5 µM (active) and the max response was 0.688%.

Turning to `C=C(C)CNCC`, the max response is 0.995% and -23.9%.

Regarding `CNC(=O)Oc1ccc2c(c1)[C@]1(C)CCN(C)[C@@H]1N2C`, the max response is 4.52% and 8.75%.
